From PubChem BioAssay (NCI) come the findings set out here.

The structures appear in SMILES notation. The panel holds about 83,000 compounds, 20% with a hit somewhere; the sample as a whole holds those more often.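 The test compound was applied at a single concentration to cells in 96-well plates for 48 hours, and percent growth was recorded.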 Unmarked numbers belong to inactive results. Calls of active or inactive are those of the source. Rule for the calls: active = growth percent below 10; inactive = the rest.

Assay in all cases: NCI-60 one-dose screen, 48 h (100 = growth as untreated, 0 = no growth, -100 = all killed)
Common to all, as to details: 10 µM unless noted

The test system of experiment [1] is SK-MEL-2 melanoma.
The subject of experiment [2] is EKVX NSCLC.
For experiment [3], the system named is SN12C renal.
The test system of experiment [4] is UO-31 renal.
In experiment [5] the test system is TK-10 renal.
The test system of experiment [6] is ACHN renal.
Experiment [7] has as its system A498 renal.
Experiment [8] has as its system CCRF-CEM leukemia.
For experiment [9], the system named is MOLT-4 leukemia.
The test system of experiment [10] is CAKI-1 renal.

As to `[2H]C1([2H])CCN(C(=O)C2CC2)c2cc(NS(=O)(=O)c3ccc(-c4cccc(C(N)=O)c4)cc3)ccc21`, the growth was 7.75% (active) in experiment [1]; 72.7% in experiment [2]; 43.7% in experiment [3]; 77.8% in experiment [4]; 64.2% in [5]; 73.5% in experiment [6]. Moreover, the results for the growth in experiment [7], in experiment [8] and in experiment [9] were -0.663% (active), 30.7% and 44.3%, respectively.
As to `CC(C)C1=NOC(=O)C1=Cc1cn(-c2ccccc2)nc1-c1ccc(Br)cc1`, the growth is 87% in experiment [1]; 93.3% in [2]; 84.8% in experiment [3]; 67.9% in [4]; 91.5% in experiment [5]; 81.5% in experiment [6]. The growth in experiment [7] was 57%; in [8], 2.56% (active); in [9] it was -15.7% (active).
For the molecule `N=C(N)c1ccc(-c2ccc(-c3ccc(-c4cccs4)s3)s2)cc1F`, the growth is 114% in experiment [1]; 98.8% in [2]; 92.7% in [3]; 76.5% in [4]; 122% in experiment [5]; 101% in experiment [6]. The growth in experiment [7] is 0.519% (active); in experiment [8], 26.8%; in [9], 91%.
For `COc1ccc(C(C(=O)O)c2ccc(OC)cc2)cc1`, the growth was 111% in experiment [1]; 106% in experiment [2]; 121% in experiment [3]; 108% in experiment [4]; 114% in experiment [5]; 109% in experiment [6]. The growth in [7] is 86.7%; in [8], 100%; in experiment [9] it was 104%.
As to `CCCN1CC(c2ccc(OC)c(OC)c2)=C(c2cn(C(=O)OCC)c3ccccc23)C1=O`, the growth in experiment [1] is 53.3%; in experiment [2], 55.6%; in [3], 53%; in experiment [4] it was 39.4%; in experiment [5] it was 89.6%; in [6], 37%. In addition, the growth in experiment [7] was -11.4% (active); in experiment [8], 78.8%; in [9], 38.7%.
As to `C[C@H]1[C@H](C)CC[C@]2(C(=O)O)CC[C@]3(C)C(=CC[C@@H]4[C@@]5(C)C/C(=C/c6cccnc6)[C@H](O)C(C)(C)[C@@H]5CC[C@]43C)[C@H]12`, the growth in experiment [1] was -28.1% [100 µM] (active); in experiment [2] it was 15.8% [100 µM]; in experiment [3], 3% [100 µM] (active); in [4], -77% [100 µM] (active); in [5] it was 8.85% [100 µM] (active); in experiment [6], 4.57% [100 µM] (active). The growth in experiment [7] is 19% [100 µM]; in experiment [8] it was -1.43% [100 µM] (active).
Consider `COCc1nc2ccccc2[nH]1`, for which the growth in experiment [1] is 102%; in experiment [2], 93.9%; in experiment [3], 104%; in [4], 87.3%; in experiment [5] it was 97.3%; in experiment [6] it was 99.9%. The growth in [7] was 104%; in experiment [8] it was 105%; in experiment [9] it was 93%.
As to `O=C1NC(=O)c2cc([N+](=O)[O-])cc3cccc1c23`, the growth in [1] is 107%; in experiment [2], 94.2%; in experiment [3] it was 98.1%; in experiment [4], 66.4%; in [5], 107%; in experiment [6], 103%. For the same molecule, the growth was 87.1% in experiment [7], 89.8% in [8] and 115% in experiment [9].
Regarding `N#C/C(C(=O)c1ccccc1)=C1/C(=O)Nc2ccc(F)cc21`, the growth in [1] was 108%; in experiment [2], 94.2%; in [3], 98%; in experiment [4], 74%; in experiment [5], 122%; in experiment [6] it was 92.6%. The growth was 81.1% in [7], 116% in [8] and 104% in experiment [9].
With `CCN(CC)CCCCCCNc1cccc2cc(Br)cnc12`, the growth in [1] was 21.7%; in experiment [2], 93.1%; in experiment [3] it was 104%; in experiment [4] it was 61%; in experiment [5], 58.7%; in experiment [6], 104%. Besides, the figures for the growth in experiment [10], in experiment [7] and in experiment [9] were 62.3%, 86.3% and 9.09% (active), respectively.
As for `C#C[C@]1(O)CC[C@H]2[C@@H]3CC=C4c5nc(Nc6ccc(OC)cc6OC)sc5CC[C@]4(C)[C@H]3CC[C@@]21C`, the growth is -10.1% (active) in experiment [1]; 24.7% in experiment [2]; 37.6% in [3]; 13.2% in experiment [4]; 51.3% in [5]; 32.6% in experiment [6]. The growth in experiment [7] is -56% (active); in [8], 16.9%.
In the case of `C[C@@H]1C[C@H]2C(=O)O[C@@H](C)[C@H](NC(=O)[C@H](Cc3cc(F)cc(F)c3)NC(=O)Nc3ccc(Cl)cc3F)C(=O)N3C[C@H](O)C[C@H]3C(=O)N3CCN(C)C[C@H]3C(=O)N[C@@H](C)C(=O)N2C1`, the growth in experiment [1] was 29.6%; in experiment [2], 69.8%; in [3] it was 22.9%; in experiment [4], 83%; in [5], 91.7%; in [6] it was 104%. In addition, the growth in experiment [7] is 33.1%; in experiment [8], 53.7%; in experiment [9], 41.7%.
Consider `COc1ccc2nc3ccccc3c(NCCNCCO)c2c1`, for which the growth was -56.1% (active) in experiment [1]; -7.03% (active) in [2]; 1.83% (active) in experiment [3]; -7.42% (active) in experiment [4]; -12.7% (active) in experiment [5]; -27.4% (active) in [6]. The values for the growth in [7], in experiment [8] and in [9] were -60.4% (active), 10.9% and 10.1%, respectively.
`CC(C)C1=NOC(=O)C1=Cc1cn(-c2ccccc2)nc1-c1ccc(Cl)cc1`: the growth in [1] is 85.6%; in experiment [2] it was 98.5%; in [3], 78.2%; in experiment [4], 71.4%; in experiment [5] it was 83.3%; in [6], 82.6%. Further, the growth in experiment [7] was 91.4%; in experiment [8] it was 4.95% (active); in experiment [9], -4.85% (active).
